From PubChem BioAssay (NCI)
Compounds without any hit were thinned out: in the full panel of roughly 83,000, 20% have a hit.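 Results are percent growth after 48 hours of single-concentration exposure. 100 means growth as in untreated cells, lower positive values show inhibition; negative values down to -100 show cell death.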 A number with no mark means an inactive call. The source made the active and inactive calls. Rule for the calls: active = growth percent below 10; inactive = the rest.

Tested on: HL-60(TB) leukemia
Assay: NCI-60 one-dose screen, 48 h (100 = growth as untreated, 0 = no growth, -100 = all killed)
Conditions: 10 µM unless noted

| SMILES | growth |
| --- | --- |
| O=C(Nc1ccc(Br)cc1F)c1cc(Br)ccc1O | -23.7% (active) |
| O=C(O)c1cn(C2CC2)c2cc(N3CCN(C(=O)N/N=C/c4ccccc4)CC3)c(F)cc2c1=O | 100% |
| Cc1oc2c(C)c3oc(=O)cc(C)c3cc2c1CCl | 70.8% |
| O=C(COc1ccc(Cl)cc1Cl)Oc1coc(CSc2nc3ccccc3s2)cc1=O | 100% |
| Cc1ccc(C)n1-c1ccsc1C(=O)NNC(=O)CCl | 104% |
| COc1ccc(-c2nc(/C=C3\C(=O)N(C)c4ccccc43)c3ccccn23)cc1 | 41.1% |
| C(=C\c1ccccc1)/CN1CCN(C(c2ccccc2)c2ccccc2)CC1 | 85.3% |
| COc1cc2c(c(OC)c1OC)CCC(c1cccc(C(=O)Nc3ccc(Br)cc3)c1)O2 (centres undefined) | 73.1% |
| COc1cc(C(=O)/C=C/c2c(C(F)(F)F)nc3sccn23)cc(OC)c1OC | -20% (active) |
| NC(=O)c1ccc(-c2cccc3c(=O)nc(N4CCOCC4)oc23)cc1 | 97.5% |
| N#Cc1nc(C#N)c(Sc2ccccc2)c(Sc2ccccc2)c1Sc1ccccc1 | -37.2% (active) |
| COc1cccc2c1C(=O)c1c(O)c3c(c(O)c1C2=O)C[C@@](O)(C(=O)COC(=O)c1cccnc1)C[C@@H]3OC1CC(N)C(O)C(C)O1 (some centres undefined) | -27% (active) |
| Cc1ncc(C(=O)Nc2ccc(CN3CCN(C)CC3)c(C(F)(F)F)c2)cc1C#Cc1cnc(N)c2ccc(C#N)cc12 | 13.2% |
| COc1ccc2c3ccnc(C(F)(F)F)c3n(CCCCN)c2c1 | 53.8% |
| C/C(=N\Nc1cc(C)nc2ccc(Br)cc12)c1ccc([N+](=O)[O-])cc1 | -37.4% (active) |
| O=C(Nc1cccc(Cl)c1)Oc1c(Br)c(Br)c(Br)c(Br)c1Br | 88.4% |
| N#Cc1c(Nc2ccccc2)nc2n(c1=O)-c1ccccc1Sc1ccccc1-2 | 79.6% |
| COc1cc(C2CC(c3cccc(Nc4ccncc4)c3)=NN2c2cc(Cl)cc(Cl)c2)cc(OC)c1OC (centres undefined) | -44.7% (active) |
| CCOC(=O)C1=C(C)N(C)C(=O)N(C)C1c1ccccc1 (centres undefined) | -4.05% (active) |
| CC(=O)c1ccc(NC(=O)CSc2nnc(-c3cc(-c4ccc(Cl)cc4)nc4ccccc34)o2)cc1 | 91.3% |

| SMILES | growth |
| --- | --- |
| NCCNc1nc2ccccc2c2c(=O)c3cc(F)cc(Cl)c3sc12 | -42.8% (active) |
| C=C(C)[C@@H]1CC[C@]2(C(N)=O)CC[C@]3(C)[C@H](CC[C@@H]4[C@@]5(C)C/C(=C/c6cccnc6)[C@H](O)C(C)(C)[C@@H]5CC[C@]43C)[C@@H]12 | 0.0883% [100 µM] (active) |
| O=C(Nc1ccc(Br)c(Cl)c1)c1cc(F)ccc1O | -33.4% (active) |
| COc1ccc(C(=O)/C=C/c2cc(-c3ccc4c(c3)OCO4)n[nH]2)cc1OC | 42.9% |
| CCOC(=O)C(COS(C)(=O)=O)(COS(C)(=O)=O)C(=O)OCC | 104% |
| O=C(CN1C(=O)c2ccccc2S1(=O)=O)Nc1nc(-c2cc3ccccc3oc2=O)cs1 | 101% |
| Cc1cc2cc3cc(C)c(N(C)C)cc3nc2cc1N(C)C | 47.5% |
| CCc1ccc(C2=C/C(=C/c3ccccc3)C(=O)N2CCc2ccc(S(N)(=O)=O)cc2)cc1 | 100% |
| O=c1ccc2nc(-c3ccccn3)nn(-c3ccccc3)c-2c1 | 31.1% |
| N/C(=N\N=C\c1cc2ccccc2[nH]1)N/N=C/c1cc2ccccc2[nH]1 | 101% |
| Cc1nn(-c2ccccc2)c(N)c1N=C1NC(=O)/C(=C/c2ccc(Cl)cc2)S1 | 74.3% |
| COc1cc2ncnc(Oc3cccc(NC(=O)Nc4cc(C(C)(C)C(F)(F)F)on4)c3)c2cc1OC | 12.1% |
| CCOC(=O)N1C=CC2C=CC1C1C=CC=CC2N1C(=O)OCC (centres undefined) | 104% |
| CCCCCCCCCCCCCCCCCCSC(=N)N | 46% |
| N#C/C(=C\c1ccc(-c2cccc(C(F)(F)F)c2)o1)c1ccccc1 | 96.2% |
| CN(C)CCNc1nc2ccccc2c2c1c1c(n2Cc2ccccc2)-c2ccccc2C1=O | -85% (active) |
| COc1cc(/C=N/n2c(CN3CCOCC3)nc3ccccc3c2=O)cc(OC)c1OC | 98.1% |
| CCOC(=O)c1ccc2c(c1)c1c(C)c3cnccc3c(C)c1n2C | -18.8% (active) |
| N#C/C(=C\c1ccc(-c2ccc(Cl)cc2)o1)c1nc(-c2ccco2)cs1 | 92.3% |
